For 30 molecules, CPE inhibition results are on record in PubChem BioAssay AID540333 (Southern Research Specialized Biocontainment Screening …, 2011).

Screen size: about 10,000 compounds; about 320 (3.2%) were called active. This is one part of a sample in which actives are shown more often than they occur. Values without a mark were called inactive. No stated cut-off is given here; in the data, active means CPE inhibition mostly above about 9.1% (no sharp cut-off); inactive means mostly below about 7.2%.

The test is described as follows: antivirals protecting cells from dengue CPE – CPE readout, HTS (AID 540333). To be noted: Dengue virus CPE inhibition in host cells, at 20 µM; hits give high values.
In the case of `c1ccc(-c2[nH]c(-c3ccccc3)[n+](CC3CO3)c2-c2ccccc2)cc1` (stereo not given), the CPE inhibition was 16.7% (active). For `COC(=O)C1=C(c2ccc(F)cc2F)C[C@@H]2CC[C@H]1N2C(=O)NC(C)C` the value was “inactive”; for `CN1C(=O)C(=Cc2ccc(N3CCOCC3)o2)C(=O)N(C)C1=O`, “inactive”.

Take `CCOC(=O)CCCCCNC(=O)c1c(O)[nH]c(=O)[nH]c1=O`: the CPE inhibition result is “inactive”. For `O=C(N/N=C/c1c(O)n(CCC2=CCCCC2)c(=O)[nH]c1=O)c1ccccc1` the value was 0.065%. Regarding `CC(C)N1C(=O)NC(=O)C2(Cc3cc([N+](=O)[O-])ccc3N(C)C2c2ccccc2)C1=O` (stereo not given), the CPE inhibition is 1.19%. In the case of `N#CC(C#N)=Cc1ccc(-c2ccccc2F)o1`, the CPE inhibition is 12.6% (active).

`CC(ON1CC1(C(F)(F)F)C(F)(F)F)(C(N)=O)C(N)=O` (stereo not given): the CPE inhibition is 0.53%.

Consider `CN1c2ccc([N+](=O)[O-])cc2CC2(C(=O)NC(=O)N(c3ccccc3)C2=O)C1c1ccccc1` (stereo not given), for which the CPE inhibition is 15.4% (active). Regarding `CCCNC(=O)N1[C@H]2CC[C@@H]1C(C(=O)OC)=C(c1cc3ccccc3o1)C2`, the CPE inhibition is 4.1%. For the molecule `COC(=O)C1=C(c2ccc(F)cc2F)C[C@@H]2CC[C@H]1N2C(=O)NCCOc1ccccc1Cl`, the CPE inhibition was 3.74%.

Regarding `CN1c2ccc([N+](=O)[O-])cc2CC2(C(=O)NC(=O)NC2=O)C1c1ccccc1` (stereo not given), the CPE inhibition result is “inactive”. Take `COc1ccc(/C=C/C(=O)c2c(O)n(CCC3=CCCCC3)c(=O)[nH]c2=O)cc1`: the CPE inhibition was 9.38% (active). Take `O=C(N/N=C/c1c(O)n(CCc2ccccc2)c(=O)[nH]c1=O)c1ccncc1`: the CPE inhibition is 0.65%.

Regarding `Cc1c(C(c2ccc(O)cc2)c2c(O)c3ccccc3oc2=O)c(=O)n(-c2ccccc2)n1C` (stereo not given), the CPE inhibition was 0.205%. As for `COC(=O)C1=C(c2cc3ccccc3o2)C[C@@H]2CC[C@H]1N2C(=O)NCc1cccc2ccccc12`, the figure is 16.2% (active); as for `O=C(/C=C/c1ccc2c(c1)OCO2)c1c(O)n(CCC2=CCCCC2)c(=O)[nH]c1=O`, 4.09%; as for `Cc1ccc(-n2c(O)c(/C=N/N3CCOCC3)c(=O)[nH]c2=S)cc1`, 0.115%. For `COC(=O)C1=C(c2ccc3ccccc3c2)C[C@@H]2CC[C@H]1N2C(=O)NC1Cc2ccccc2C1` the value was 6.91%. Turning to `COC(=O)C1=C(c2cc3ccccc3o2)C[C@@H]2CC[C@H]1N2C`, the CPE inhibition is 0.83%. As for `COC(=O)C1=C(c2ccc(S(C)(=O)=O)cc2)C[C@@H]2CC[C@H]1N2C(=O)NCc1ccc(C(F)(F)F)cc1`, the figure is 0.31%; as for `O=C(Nc1ccccc1)c1c(O)[nH]c(=O)[nH]c1=O`, “inactive”.

In the case of `C/C(=N\Nc1ccccc1)c1c(O)n(Cc2ccccc2)c(=O)[nH]c1=O`, the CPE inhibition result is “inactive”. For the molecule `O=C(NCCCN1CCOCC1)C(Cl)(Cl)Cl`, the CPE inhibition entry was “inactive”. On to `CN(C)S(=O)(=O)c1cc(NC(=O)COC(=O)Cc2ccccc2)ccc1Cl`, for which the CPE inhibition result was “inactive”. As for `Cc1ccc(CN2C(=O)CN=C(c3ccccc3)c3ccccc32)cc1`, the figure is 9.14% (active); as for `CCCc1nc2ccc(Br)cc2c(=O)n1-c1ccc([N+](=O)[O-])c(C(F)(F)F)c1`, 0.98%. For `CCC(=NCCC(c1ccccc1)c1ccccc1)c1c(O)[nH]c(=O)[nH]c1=O` the value was 2.3%.

Consider `COC(=O)C1=C(c2ccc(C(C)=O)cc2)C[C@@H]2CC[C@H]1N2C(=O)N1CCCCC1`, for which the CPE inhibition result is “inactive”. For `O=C1CN=C(c2ccccc2)c2cc(Br)ccc2N1Cc1cc(=O)n2ccccc2n1` the value was 0.155%.
